The values that follow come from PubChem BioAssay (Tox21).

Results filed as inconclusive are left out. Where a call stands in place of a potency, no number is given. Activity calls are given as the source filed them. The call rests on the fitted dose curve; in most records, active means well fitted inhibition curve with a large enough effect in the repeat runs; inconclusive means weak or mixed curves, or effect the other way; inactive means no such curve, though single readings can be large or run the other way.
Potency means the concentration at half of the fitted maximal effect.

In this assay the target is Nuclear receptor ROR-gamma (Homo sapiens) (UniProt P51449). Nature of the assay: qHTS assay to identify small molecule antagonists of the retinoid-related orphan receptor gamma (ROR-gamma) signaling pathway (AID 1159521; further: nearly all actives have a fitted effect of over 50% in size; on activity change, negative = inhibition: top concentration of the series differs between compounds). As to conditions: Tet-on RORgamma CHO cells, RORE-luciferase, 16 h; series mostly up to 42.5 µM. The text has this: U.S. Tox21 Program National Center for Advancing Translational Sciences [NCATS] NIH Chemical Genomics Center [NCGC] U.S. Environmental Protection Agency [EPA] National Institutes of Environmental Health Sciences [NIEHS] National Toxicology Program [NTP] U.S. Food and Drug Administration [FDA] Tox21 Assay Overview: Nuclear steroid hormone receptors are involved in many biological processes including inflammatory responses, cell proliferation, and apoptosis. Environmental factors or compounds disrupting these nuclear receptor pathways and gene expression may promote susceptibility to immunotoxicants and autoimmune diseases. One important group of these expression factors are the retinoid-related orphan receptors. To assess compounds that may interfere with the retinoid-related orphan receptor gamma (ROR-gamma) transcription factor, a cell-based luciferase assay was used. The CHO cell-based assay utilizes a TET-inducible ROR expression factor and ROR response element-LUC reporter gene. Reporter gene activity was induced using Doxycycline Hyclate and measured after 16 hr incubation. Tet-on ROR gamma CHO cells were used to screen against the Tox21 10K compound library for ROR gamma antagonists by quantification of decreased reporter gene activity in terms of decreased luminescence.
Tox21 Assay Protocol Summary: Tet-on ROR gamma CHO cells were dispensed at 1,000 cells in 4 uL of culture medium per well into white wall/solid bottom 1536-well plates using a Multidrop Combi (Thermo Scientific, Waltham, MA) dispenser. Following incubation at 37 C and 5% CO2 for 4 hr, 23 nL of compounds dissolved in DMSO, positive controls or DMSO only were transferred by a Pintool station (Kalypsys, San Diego, CA) and after 2 hr incubation at 37 C, one ul of 1 uM (final concentration) of Doxycycline Hyclate was added to all the wells by using a Flying Reagent Dispenser (FRD) (Aurora Discovery, San Diego, CA). After 16 hr incubation at 37 C and 5% CO2, 5 uL of ONE-Glo reagent (Promega Corporation, Madison, WI) was added to each assay plate using FRD. After 30 min incubation at room temperature, luminescence was quantified on a ViewLux plate reader (Perkin Elmer, Waltham, MA).
With `CCN(CC)CCNC(=O)c1cc(S(C)(=O)=O)ccc1OC`, the Potency entry is “inactive”.
The same measure, in the same setting: as for `COC(=O)NN`, the entry is “inactive”.
Take `N[C@@H](C(=O)N[C@@H]1C(=O)N2C(C(=O)O)=C(Cl)CS[C@H]12)c1ccccc1`: the activity change, negative = inhibition is 46.6% [at 8.39 µM] (inactive).
As to `CC(=O)c1ccccc1O`, the Potency result was “inactive”.
Still for that read-out and setting: the entry for `CC(C[N+](C)(C)C)OC(N)=O` (stereo not given) is “inactive”.
The same measure, in the same setting: the entry for `CCOC(=O)Nc1ccc(NCc2ccc(F)cc2)nc1N` is “inactive”; for `Cc1cccn2c(=O)c(-c3nnn[nH]3)cnc12` it is “inactive”; for `O=C[C@H](O)[C@@H](O)[C@H](O)[C@H](O)CO` it is “inactive”.
For `NS(=O)(=O)c1cc2c(cc1Cl)NC(C1CC3C=CC1C3)NS2(=O)=O` (stereo not given), the Potency entry is “inactive”.
Still for that read-out and setting: the entry for `OC(CCN1CCCCC1)(c1ccccc1)C1CC2C=CC1C2` (stereo not given) is “inactive”; for `CN(C)CCCN1c2ccccc2CCc2ccc(Cl)cc21` it is 19.3 µM (active); for `Nc1ccccc1S(=O)(=O)O` it is “inactive”.
For the molecule `CCO[Si](CCC1CCC2OC2C1)(OCC)OCC` (stereo not given), the Potency result was “inactive”.
Regarding `NC(=O)COCCN1CCN(C(c2ccccc2)c2ccc(Cl)cc2)CC1` (stereo not given), the Potency is 2.66 µM (active).
Turning to `COc1ccc2c(c1)CCCC2=O`, the Potency entry was “inactive”.
`COc1ccccc1OCC(O)CN1CCN(CC(=O)Nc2c(C)cccc2C)CC1` (stereo not given): the Potency entry was “inactive”.
On the same count and under the same terms, as for `CC(C)CCCC(C)N` (stereo not given), the entry is “inactive”.
As to `O=C(O)CN(CCOCCOCCN(CC(=O)O)CC(=O)O)CC(=O)O`, the activity change, negative = inhibition was 4.15% [at 0.35 µM] (inactive).
In the case of `COC(=O)CCSCCC(=O)OC`, the Potency entry was “inactive”.
Turning to `CN(C)CCCSc1ccccc1NC(=O)/C=C/c1ccccc1`, the Potency result was “inactive”.
On to `C[N+](C)(C)CC(O)CC(=O)[O-]` (stereo not given), for which the Potency entry is “inactive”.
The same measure, in the same setting: as for `C=C1CC[C@H]2C[C@@H]1C2(C)C`, the entry is “inactive”; as for `O=C(CCCN1CCC(O)(c2cccc(C(F)(F)F)c2)CC1)c1ccc(F)cc1`, “inactive”.
In the case of `NC(CSCC(=O)O)C(=O)O` (stereo not given), the Potency entry is “inactive”.
For the molecule `CCCCCCOC(=O)CCCCC(=O)OCCCCCC`, the Potency result is “inactive”.
`CC/C=C\CC/C=C/C(OCC)OCC`: the Potency entry was “inactive”.
As to `CCN(Cc1ccncc1)C(=O)C(CO)c1ccccc1` (stereo not given), the Potency entry is “inactive”.
On the same count and under the same terms, as for `Cc1[nH]c(=O)c(C#N)cc1-c1ccc2nccn2c1`, the entry is “inactive”; as for `CO/N=C(/C(=O)N[C@@H]1C(=O)N2C(C(=O)OCOC(=O)C(C)(C)C)=C(C)CS[C@H]12)c1csc(N)n1`, “inactive”.
Consider `CCCC(=O)O[C@]1(C(=O)CO)CC[C@H]2[C@@H]3CCC4=CC(=O)CC[C@]4(C)[C@H]3[C@@H](O)C[C@@]21C`, for which the Potency result was “inactive”.
Same read-out and setting: the entry for `N[C@H](C(=O)O)c1ccc(O)cc1` is “inactive”; for `CCCCOCCOCCOCc1cc2c(cc1CCC)OCO2` it is “inactive”; for `C/C=C(\C)C#N` it is “inactive”.
The same measure, in the same setting: the entry for `CC(C)(C)c1nnc(NS(=O)(=O)c2ccccc2)s1` is “inactive”; for `COc1ccc2c(c1)c(CC(=O)OCC(=O)O)c(C)n2C(=O)c1ccc(Cl)cc1` it is “inactive”; for `OCCOc1ccc(OCCO)cc1` it is “inactive”.
With `CC(C)(C)NCCNC(C)(C)C`, the Potency result was “inactive”.
On the same count and under the same terms, as for `Cc1c(O)cccc1O`, the entry is “inactive”; as for `O=C(O)CCCl`, “inactive”; as for `Cc1sccc1Br`, “inactive”.
